# PubChem BioAssay
# Activity calls are given as the source filed them.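 How the source made its calls, unless noted: active means visual image review flags a hit and inhibition of aggregation exceeds 20%; inconclusive means visual hit but inhibition at or below 20%; inactive means no hit on visual image review.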
# Legend:
# [1] = inhibitors of TNFa-induced NFkB p65 translocation, primary screen, imaging, HUVEC, MLSMR starter and 10KST1 sets (AID 438;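 active means inhibition above 20% together with a positive visual image hit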;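 further: compound added about 3h40 before a 20 min TNFalpha stimulation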;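 on inhibition: signal is the nuclear over cytoplasmic p65 intensity ratio per well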); settings: HUVEC TNFa-induced p65 nuclear translocation; cell count: measured here: nuclei count (cytotoxicity indicator), at 2.08 µM; inhibition: at 2 µM, stronger effect = higher value, 0% TNFa-plus-vehicle, 100% no-TNFa wells
# [2] = reduction of polyQ htt aggregates in cells – imaging, exon1htt(103Q)mCFP cells, high-content imaging, primary screen (AID 483); settings: exon1htt(103Q)mCFP cell line, aggregate imaging, at 2 µM; inhibition of aggregation: stronger effect = higher value; nuclei count: measured here: cell count, toxicity;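 further: compound exposure lasted 3 days before fixation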;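 on nuclei count: percent of the per-plate median nuclei count of sample wells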
# [3] = endothelial E-selectin expression blockers – imaging, HUVEC, immunofluorescence, MLSMR starter and 10KST1 sets, primary screen (AID 487;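 active means visually confirmed hit in the image check and inhibition above 20%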;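 on inhibition: signal is fraction of cell area covered by stained E-selectin grains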;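 on nuclei count: 100% = median nuclei count of all wells on the same plate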); settings: HUVEC TNFalpha-induced E-selectin immunofluorescence imaging, at 2 µM; inhibition: stronger effect = higher value; nuclei count: measured here: cell number, toxicity
# [4] = molecular target: Voltage-gated potassium channel subunit beta-2 (Rattus norvegicus) (UniProt P62483); assay: inhibitors of rat Kvbeta2 reductase activity – biochemical, NADPH fluorescence, primary screen (AID 622;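 active means fluorescence slope higher than the sample average by over 3 SD, cut at about -0.22 in these data, passing the limit was not always enough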;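 further: slope of raw intensity against log time taken from 70 to 1610 s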); settings: recombinant KvBeta, 4-cyanobenzaldehyde reduction, at 10 µM, stronger effect = higher value
# Sequence of Voltage-gated potassium channel subunit beta-2 (Rattus norvegicus) (P62483 whole entry, looked up): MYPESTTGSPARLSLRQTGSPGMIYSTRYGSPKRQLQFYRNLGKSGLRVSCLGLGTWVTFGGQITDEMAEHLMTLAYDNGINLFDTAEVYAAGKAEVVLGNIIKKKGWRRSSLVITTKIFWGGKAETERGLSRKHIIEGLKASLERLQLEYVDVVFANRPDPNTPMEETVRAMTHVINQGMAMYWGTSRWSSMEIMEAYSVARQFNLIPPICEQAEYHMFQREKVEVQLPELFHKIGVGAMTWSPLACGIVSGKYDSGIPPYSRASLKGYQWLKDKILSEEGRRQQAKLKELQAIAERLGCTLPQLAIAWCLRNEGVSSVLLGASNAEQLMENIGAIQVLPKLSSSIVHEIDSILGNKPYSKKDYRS
# [5] = molecular target: Voltage-gated potassium channel subunit beta-2 (Rattus norvegicus) (UniProt P62483); assay: enhancers of rat Kvbeta2 NADPH turnover – biochemical, NADPH fluorescence, primary screen (AID 623;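 active means NADPH fluorescence slope more negative than the mean of all samples by about 3 SD, 99.7% confidence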;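 further: fluorescence intensity change per second fitted from 20 to 320 s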); settings: Recombinant KvBeta, NADPH fluorescence decrease slope, 10 min; at 10 µM; stronger effect = lower value
# [6] = molecular target: Alpha-2C adrenergic receptor (Homo sapiens) (UniProt P18825); assay: compounds altering alpha2C-coupled GIRK flux – cell-based, HEK293 alpha2C/GIRK1/2, thallium flux, primary screen (AID 624;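 active means fluorescence slope after compound addition differing from the mean of all screened samples at 99.7% confidence, in either direction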;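 further: slope of fluorescence ratio to pre-addition baseline per second over 15 to 24 s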); settings: thallium flux BTC fluorescence, at 10 µM, actives lie on both sides
# Sequence of Alpha-2C adrenergic receptor (Homo sapiens) (P18825 whole entry, looked up): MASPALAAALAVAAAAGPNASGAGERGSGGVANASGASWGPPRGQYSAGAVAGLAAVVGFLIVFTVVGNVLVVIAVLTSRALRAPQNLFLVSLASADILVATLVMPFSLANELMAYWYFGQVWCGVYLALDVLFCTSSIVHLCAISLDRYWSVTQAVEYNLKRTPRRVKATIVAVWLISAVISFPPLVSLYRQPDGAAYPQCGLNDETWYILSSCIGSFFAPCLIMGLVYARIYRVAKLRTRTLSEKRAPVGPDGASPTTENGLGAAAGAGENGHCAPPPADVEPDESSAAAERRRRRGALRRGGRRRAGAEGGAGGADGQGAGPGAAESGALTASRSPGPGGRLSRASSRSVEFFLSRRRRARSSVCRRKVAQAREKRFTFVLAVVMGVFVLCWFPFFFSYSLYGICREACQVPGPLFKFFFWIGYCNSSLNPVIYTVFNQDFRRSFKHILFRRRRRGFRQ
# [7] = blockers of RIG-like receptor reporter activation – cell-based, Sendai virus stimulus, luciferase, 10K MLSCN set, TLR/RLR signaling modifier project, primary screen (AID 602276;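 active means inhibition at or above 50% at 10 µM; inactive means inhibition below 50%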;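 further: firefly luciferase from ISG56 promoter only with Renilla not read in this screen; 0% = Sendai virus plus DMSO and 100% = medium plus DMSO without virus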); settings: HEK293 RL24 IRF3 luciferase reporter, at 10 µM, stronger effect = higher value
# [8] = TLR3 IRF3 reporter activation blockers – cell-based, poly I:C stimulus, luciferase, 10K MLSCN set, primary screen (AID 602277;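 active means inhibition of the reporter signal at or above 50%; inactive means inhibition below 50%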); settings: HEK293-TLR3 RL24 IRF3 luciferase reporter, at 10 µM, stronger effect = higher value
SMILES,cell count [1],inhibition [1],inhibition of aggregation [2],nuclei count [2],inhibition [3],nuclei count [3],fluorescence slope [4],NADPH fluorescence slope [5],slope [6],inhibition [7],inhibition [8]
N#Cc1c2n(c(=S)n(-c3ccccn3)c1=O)CCCCC2,588,-26.4% (inactive),-14.8% (inactive),111%,-117% (inactive),144%,-0.477 (inactive),-4.9e-05 (inactive),0.00579 (inactive),-7.7% (inactive),11% (inactive)
Cc1occc1-c1nnc(SCC(=O)c2ccc(F)cc2)n1Cc1ccco1,370,5% (inactive),21.2% (inactive),87.3%,-42.8% (inactive),107%,-0.393 (inactive),2e-06 (inactive),0.00656 (inactive),9.07% (inactive),12% (inactive)
Cc1cc(C(=O)OCC(=O)N2c3ccccc3CC2C)c(C)o1 (centres undefined),733,-9.6% (inactive),3.2% (inactive),85.1%,-49.5% (inactive),111%,-0.425 (inactive),2.6e-05 (inactive),0.00532 (inactive),-14.2% (inactive),-2.49% (inactive)
CCOCC(=O)Nc1nc2c(s1)C(=O)CC(C)(C)C2,921,0.6% (inactive),-38% (inactive),144%,-70.4% (inactive),122%,-0.541 (inactive),2.2e-05 (inactive),0.00739 (inactive),12.5% (inactive),39% (inactive)
COc1ccc(CNc2ccc(C(=O)O)cc2)cc1,511,-28.3% (inactive),-17.2% (inactive),116%,-61% (inactive),107%,-0.513 (inactive),-3.9e-05 (inactive),0.00575 (inactive),-4.3% (inactive),-15.8% (inactive)
CCOc1cccc2cc(C(=O)N3CCN(C/C=C/c4ccccc4)CC3)c(=O)oc12,596,-3.6% (inactive),-2.4% (inactive),103%,-80.4% (inactive),133%,-0.236 (inactive),-4e-05 (inactive),0.00413 (inactive),1.41% (inactive),-10.8% (inactive)
C=CCn1c(N)c(C(=O)NCCC2=CCCCC2)sc1=S,450,6.6% (inactive),-12.8% (inactive),104%,4% (inactive),116%,-0.626 (inactive),-1.2e-05 (inactive),0.00668 (inactive),0.338% (inactive),-64.6% (inactive)
O=C(CN1C(=O)NC2(CCCCC2)C1=O)Nc1ccc(S(=O)(=O)N2CCOCC2)cc1,460,5.2% (inactive),-2.3% (inactive),93.7%,29.7% (inactive),96.2%,-0.49 (inactive),-7.9e-06 (inactive),0.00589 (inactive),9.77% (inactive),34.3% (inactive)
Cn1c(-c2cc(Br)ccc2O)n[nH]c1=S,440,5.5% (inactive),-2.6% (inactive),109%,-76.5% (inactive),118%,-0.51 (inactive),4.9e-05 (inactive),0.00989 (inactive),-4.65% (inactive),-14.4% (inactive)
C=C(C)c1cccc(C(C)(C)NC(=O)NCC2CCCO2)c1 (centres undefined),496,2.3% (inactive),-23% (inactive),108%,-31.1% (inactive),113%,-0.362 (inactive),-5.6e-05 (inactive),0.0056 (inactive),7.08% (inactive),9.27% (inactive)
CCN(CC)C(=O)CSc1nnc([C@@H](N)Cc2ccccc2)o1,673,1.7% (inactive),-2.7% (inactive),84.3%,-0.8% (inactive),96%,-0.499 (inactive),1.4e-05 (inactive),0.00547 (inactive),15.4% (inactive),22% (inactive)
CCOCCCNC(=O)Cn1ncc2c(=O)oc3ccccc3c21,651,-13.4% (inactive),-20.1% (inactive),98.5%,-32.1% (inactive),104%,-0.586 (inactive),-1.8e-05 (inactive),0.00598 (inactive),5.54% (inactive),30.9% (inactive)
COc1cc(CN2CCC(C(=O)NC3CCCC3)CC2)ccc1O,755,-5.5% (inactive),-13.7% (inactive),64.3%,-29.8% (inactive),124%,-0.344 (inactive),-3.9e-06 (inactive),0.00666 (inactive),4.81% (inactive),13.9% (inactive)
CCOC(=O)c1cc2sc(C)cc2n1CC(=O)NCc1ccc(F)cc1,560,-19.6% (inactive),-31% (inactive),98.7%,-35.8% (inactive),124%,-0.382 (inactive),-4.5e-05 (inactive),0.00466 (inactive),6.92% (inactive),16.7% (inactive)
